High-throughput results from PubChem BioAssay.
Hits are enriched below; roughly 11% of the tested compounds scored in any of these assays.
IMPase inh: membrane-permeable compound that blocks inositol monophosphatase; 120,000 tested, under 10 active; CHO-M1 cells, IP1 accumulation, HTRF TR-FRET ratio; inhibition (IP1 accumulation), % at 46.1 µM; AID 901; active means well fitted curve in the direction sought with a large enough effect in the signal ratio, not every such curve was filed as active; inconclusive means small, poorly fitted or top-dose-only effect, or a change in a side signal; inactive means no such curve, though single readings can be large or run the other way; the % refers to the signal ratio;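 further: cells stimulated with carbachol in lithium chloride buffer; higher means more IMPase inhibition seen as more IP1 and lower FRET ratio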
Target sequence (P97697 whole entry, looked up): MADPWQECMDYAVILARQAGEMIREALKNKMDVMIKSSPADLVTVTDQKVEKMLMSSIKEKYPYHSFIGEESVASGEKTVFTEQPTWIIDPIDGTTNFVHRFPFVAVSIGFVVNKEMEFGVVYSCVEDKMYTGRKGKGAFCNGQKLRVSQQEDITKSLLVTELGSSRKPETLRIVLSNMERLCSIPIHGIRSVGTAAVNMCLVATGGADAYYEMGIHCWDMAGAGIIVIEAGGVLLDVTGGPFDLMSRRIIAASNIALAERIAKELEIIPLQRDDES
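Elevated IP1 in lysates lowers TR-FRET signal (665/620 ratio and 620 channel reported). Cells were CHO-M1, given carbachol (50 uM as added) plus 50mM LiCl, pH 7.4, 30 min, 37C; compounds titrated up to 46 uM; AC50 by Hill equation.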
HPGD inh: HPGD (human) dehydrogenase inhibition | P15428 | purified HPGD, NADH fluorescence kinetic, PGE2 substrate | Potency, µM, usual class: inhibitors | hit rate 4.3% among 150,000 | AID 894
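20 nM HPGD preincubated 15 min at room temperature with compound in 50 mM Tris-HCl pH 8, 0.01% Tween 20. Started with 1 mM NAD+ and 30 uM prostaglandin E2; NADH fluorescence (360/450 nm) read 5 times over 30-s intervals, last minus first.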
IMPase Li inh: cell-permeable IMPase inhibitors with lithium potentiation; Potency, µM (doses to about 59.4 µM), usual class: inhibitors; CHO-M1 cells, IP1 TR-FRET (IP-One), carbachol + lithium; hit rate 0.35% among 210,000; active means well fitted curve in the direction sought with a large enough effect; inconclusive means small, poorly fitted or top-dose-only effect, or another doubt; inactive means no such curve, though single readings can be large; an effect the other way counts as inactive or inconclusive;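 further: IP1 builds up when IMPase is blocked and the TR-FRET signal falls; nearly all actives have a fitted effect of over 50% in size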
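CHO-M1, 2000 cells/well, 16–30 h culture; cpd + low Li+, 30 min 37C; lysis with d2-IP1/Eu-anti-IP1 Ab, 10 min RT; TR-FRET 665/620 ratio and 620 channel; AC50 via Hill.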
ALDH1A1 inh: blocks purified human ALDH1A1 activity. hit rate 7.3% among 220,000. Potency, µM (titrated, usually from 75.3 µM), actives largely listed as inhibitors. P00352. Purified ALDH1A1, NADH fluorescence, propionaldehyde substrate
PNC inhibitor: inhibitors of perinucleolar compartment assembly; PC3M PTB-GFP, PNC prevalence imaging, 16 h; stronger effect = lower value; activity change (PNC), negative = inhibition, % at 10 µM; hit rate 3.1% among 140,000; AID 2417;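 active means readout at or below -70, meaning at least 70% loss of cells showing the perinucleolar compartment, a nuclear body marking cancer cells; inconclusive means readout between -30 and a set limit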
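PC3M cells stably expressing PTB-GFP, 750–1000 cells/well, treated 16 h at 37 °C with compound (23 nl of library stock), in duplicate. After paraformaldehyde fixation and Hoechst stain, imaged at 20x; PNC prevalence scored by image analysis.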
NPSR antagonist: blocks cAMP signaling of the human neuropeptide S receptor; Q6W5P4; hit rate 1% among 220,000; Potency, µM (titrated, usually from 38.3 µM), hits mostly inhibitors; CHO-NPSR cells, cAMP TR-FRET, antagonist mode; active means well fitted curve in the direction sought with a large enough effect; inconclusive means small, poorly fitted or top-dose-only effect, or another doubt; inactive means no such curve, though single readings can be large; an effect the other way counts as inactive or inconclusive; further: nearly all actives have a fitted effect of over 50% in size
Target sequence (Q6W5P4 whole entry, looked up): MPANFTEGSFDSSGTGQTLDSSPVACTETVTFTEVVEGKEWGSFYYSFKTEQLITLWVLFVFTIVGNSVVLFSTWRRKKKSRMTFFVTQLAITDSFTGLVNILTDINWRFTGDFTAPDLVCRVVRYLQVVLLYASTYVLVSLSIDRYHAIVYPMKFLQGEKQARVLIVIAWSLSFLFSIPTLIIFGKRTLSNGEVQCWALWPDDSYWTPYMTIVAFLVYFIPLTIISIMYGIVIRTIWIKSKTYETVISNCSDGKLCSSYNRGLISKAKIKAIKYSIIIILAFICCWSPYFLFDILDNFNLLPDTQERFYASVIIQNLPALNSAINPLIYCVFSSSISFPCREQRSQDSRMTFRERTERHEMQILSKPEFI
A number is an active result; [ ] = another dose, or the depositor's remark. Unless noted, the call rests on the fitted dose curve; in most records, active means well fitted inhibition curve with a large enough effect (not every such curve was filed as active); inconclusive means small, poorly fitted or top-dose-only effect, or another doubt; inactive means no such curve, though single readings can be large or run the other way.

For COc1ccc(CNC(=O)C(c2ccc(C)o2)N(C(=O)c2csnn2)c2ccc(C(C)C)cc2)cc1 (stereo not drawn) the results were IMPase inh inactive, HPGD inh inactive, IMPase Li inh inactive, ALDH1A1 inh 2µM, PNC inhibitor inactive and NPSR antagonist inconclusive.
C[C@@H]1CC[C@@H]2C(=O)N3[C@@H](CC[C@@H](C)[C@@H]3c3ccc(-c4ccco4)cc3)C(=O)N2[C@H]1c1ccc(-c2ccco2)cc1 was read as ALDH1A1 inh inactive[13.5 µM].
O=C(COC(=O)c1ccc(Cl)c(S(=O)(=O)N2CCCCC2)c1)NCc1ccco1 was read as IMPase Li inh inactive, ALDH1A1 inh inactive and NPSR antagonist inactive.
Screening O=C(N/N=C/c1sc(N2CCOCC2)nc1-c1ccccc1)c1ccccc1Cl returned IMPase Li inh inactive, ALDH1A1 inh inconclusive and NPSR antagonist inactive.
Screening COc1ccc(C2=NCC(CSc3nnc(-c4ccc5c(c4)OCO5)o3)S2)cc1 (stereo not drawn) returned IMPase inh inactive, HPGD inh 22µM, IMPase Li inh inactive, ALDH1A1 inh inactive, PNC inhibitor inactive and NPSR antagonist inactive.
Screening C[n+]1c2n(c3ccccc31)N=C(c1ccc(-c3ccccc3)cc1)CS2 returned IMPase Li inh inactive, ALDH1A1 inh inactive and NPSR antagonist inactive.
`O=C(O)CN(CC(=O)O)Cc1cc2c(-c3ccccc3C(=O)O)c3cc(CN(CC(=O)O)CC(=O)O)c(=O)cc-3oc2cc1O` gave HPGD inh inconclusive, IMPase Li inh inactive and ALDH1A1 inh inactive.
`N#C/C(=C\c1ccccc1[N+](=O)[O-])C(=O)NC1CCCCC1` gave IMPase Li inh inactive, ALDH1A1 inh 7.1µM and NPSR antagonist inactive.
For Cc1onc(-c2c(F)cccc2Cl)c1C(=O)NCCCN1CCOCC1 the results were IMPase inh inactive, HPGD inh inactive, IMPase Li inh inactive, ALDH1A1 inh inactive, PNC inhibitor inactive and NPSR antagonist inactive.
For CCC(C)NS(=O)(=O)c1ccc(S(=O)(=O)N(CC(=O)Nc2ccccc2)Cc2ccco2)cc1 (stereo not drawn) the results were IMPase inh inactive, HPGD inh inactive, IMPase Li inh inactive, ALDH1A1 inh 25µM, PNC inhibitor inactive and NPSR antagonist inactive.
CCCCCC(=O)NNC(=S)NC(=O)c1ccccc1[N+](=O)[O-] was read as IMPase Li inh inactive, ALDH1A1 inh inactive and NPSR antagonist inactive.
`CCc1ccc(CN(C)C(=O)c2cc(COc3c(F)cccc3F)on2)cc1` gave IMPase Li inh inactive, ALDH1A1 inh inactive and NPSR antagonist inactive.
`Nc1nc(-c2c[nH]c3ccccc23)cs1` gave IMPase inh inactive, HPGD inh inactive, IMPase Li inh inactive, ALDH1A1 inh 7.9µM, PNC inhibitor inactive and NPSR antagonist inactive.
Screening CCCCC(=O)NC(=S)NNC(=O)CC returned IMPase inh inactive, HPGD inh inactive, IMPase Li inh inactive, ALDH1A1 inh 22µM, PNC inhibitor -94 and NPSR antagonist inactive.
For NC(=O)CN1CCN(S(=O)(=O)c2ccc(Br)cc2)CC1 the results were IMPase Li inh inactive, ALDH1A1 inh inactive and NPSR antagonist inactive.
For CCCn1c(SCC(=O)N2c3ccc(F)cc3CCC2C)nnc1-c1ccccn1 (stereo not drawn) the results were IMPase inh inactive, HPGD inh inactive, IMPase Li inh inactive, ALDH1A1 inh inconclusive, PNC inhibitor -118.9 and NPSR antagonist inactive.
For CCN(Cc1ccccc1)S(=O)(=O)c1ccc2oc(C(=O)O)c(C)c2c1 the results were IMPase inh inactive, HPGD inh inconclusive, IMPase Li inh inactive, ALDH1A1 inh inactive, PNC inhibitor inconclusive and NPSR antagonist inactive.
O=C(NCc1ccco1)c1cccc(F)c1 was read as IMPase inh inactive, HPGD inh inconclusive, IMPase Li inh inactive, ALDH1A1 inh inactive, PNC inhibitor inactive and NPSR antagonist inactive.
CCCC1(c2ccccc2)NC(=O)N(CC(=O)Nc2sc(-c3ccccc3)cc2C(=O)OCC)C1=O (stereo not drawn) was read as IMPase inh inconclusive, HPGD inh inconclusive, IMPase Li inh 2.82µM, ALDH1A1 inh inconclusive, PNC inhibitor inactive and NPSR antagonist inconclusive.
`Cc1ccc(CC(CC(=O)O)C(=O)NCC23CC4CC(CC(C4)C2)C3)cc1` (stereo not drawn) gave IMPase Li inh inactive, ALDH1A1 inh inactive and NPSR antagonist inactive.
`Nc1ccc(O)c2c1C(=O)c1ccccc1C2=O` gave HPGD inh 12.6µM, IMPase Li inh inactive, ALDH1A1 inh inactive, PNC inhibitor inactive and NPSR antagonist inactive.
`Cc1nnc(SCc2nnc(-c3ccccc3Br)o2)n1-c1ccccc1` gave IMPase inh inactive[1.84 µM], HPGD inh inactive, IMPase Li inh inactive, ALDH1A1 inh inactive, PNC inhibitor inactive and NPSR antagonist inactive.
`Cc1cccc2nc(=S)n(C(=O)c3ccco3)n12` gave IMPase inh inactive, HPGD inh inconclusive, IMPase Li inh inactive, ALDH1A1 inh 4.74µM, PNC inhibitor inconclusive and NPSR antagonist inactive.
COc1ccccc1Nc1nc(Cl)nc(Nc2ccccc2OC)n1 was read as IMPase Li inh inactive, ALDH1A1 inh inconclusive and NPSR antagonist inactive.
Screening Cc1cc(C)c(C)c(S(=O)(=O)NCc2ccco2)c1C returned IMPase inh inactive, HPGD inh inactive, IMPase Li inh inactive, ALDH1A1 inh inactive, PNC inhibitor inactive and NPSR antagonist inactive.
O=c1c2ccccc2nc(-c2ccccc2)n1Cc1ccccc1 was read as HPGD inh inactive, IMPase Li inh inactive, ALDH1A1 inh 16µM, PNC inhibitor inconclusive and NPSR antagonist inactive.
Cc1ccc(NC(=O)c2ccc(NCCN)c([N+](=O)[O-])c2)cc1 was read as HPGD inh inactive, IMPase Li inh inactive, ALDH1A1 inh inconclusive, PNC inhibitor inactive and NPSR antagonist inactive.
CCCCc1ccc(NC(=O)CC(C)(C)C)cc1 was read as HPGD inh 14µM, IMPase Li inh inactive, ALDH1A1 inh inactive, PNC inhibitor inactive and NPSR antagonist inactive.
For CCOC(=O)Cc1nnc(NC(=O)COc2ccc(OC)cc2)s1 the results were IMPase inh inactive, HPGD inh inactive, IMPase Li inh inactive, ALDH1A1 inh inactive, PNC inhibitor inactive and NPSR antagonist inactive.
`COc1ccc(/C=C(\C#N)C(=O)OCC(=O)NC2CC2)cc1` gave IMPase Li inh inactive, ALDH1A1 inh 20µM and NPSR antagonist inactive.
